For some of these results: Measured potencies and affinities stand elsewhere. The source made the active and inactive calls.
Columns and labels:
[1] = Ebola virus entry assay, green fluorescence channel
[2] = Ebola virus entry assay, ratio channel readout
[3] = Ebola virus entry assay, blue channel fluorescence
[4] = Ebola virus entry assay, ratio channel
[5] = Ebola virus entry assay, green channel fluorescence
[6] = Ebola virus entry assay, blue channel fluorescence; remark: listed apart in the source
[7] = Ebola virus entry assay, reporter ratio channel; AC50: Channel type: primary unless noted; outcome: Channel type: primary unless noted
[8] = Ebola virus entry assay, blue channel (ratio component)
[9] = Ebola virus entry cell assay, ratio channel
[10] = Ebola virus entry reporter assay, green channel fluorescence

Measured: AC50

CNS(=O)(=O)CCc1ccc2[nH]cc(C3CCN(C)CC3)c2c1
inactive: [1] | [2] | [3] | [4] | [5] | [6] | [7] | [8] | [9]

Cn1c(CCCC(=O)O)nc2cc(N(CCCl)CCCl)ccc21
inactive: [1] | [2] | [3] | [4] | [5] | [6] | [7] | [8] | [9]

C[n+]1ccccc1/C=N/O
inactive: [1] | [2] | [3] | [4] | [5] | [6] | [7] | [8] | [9]

CC(C)(O)c1ccccc1CC[C@@H](SCC1(CC(=O)O)CC1)c1cccc(/C=C/c2ccc3ccc(Cl)cc3n2)c1
inactive: [1] | [2] | [3] | [4] | [5] | [6] | [7] | [8] | [9]

Cc1ccc(C(=O)c2cc(O)c(O)c([N+](=O)[O-])c2)cc1
inactive: [1] | [2] | [3] | [4] | [5] | [6] | [7] | [8] | [9]

CC1(C)S[C@@H]2[C@H](NC(=O)Cc3ccccc3)C(=O)N2[C@H]1C(=O)O (tested in a mixture with another compound)
inactive: [1] | [2] | [3] | [4] | [5] | [6] | [7] | [8] | [9]

O=NN(CCCl)C(=O)NCCCl
inactive: [1] | [2] | [3] | [4] | [5] | [6] | [7] | [8] | [10] | [9]

Nc1ncn([C@@H]2O[C@H](CO)[C@@H](O)[C@H]2O)c(=O)n1
inactive: [1] | [2] | [3] | [4] | [5] | [6] | [7] | [8] | [9]

CN(CCOc1ccc(NS(C)(=O)=O)cc1)CCc1ccc(NS(C)(=O)=O)cc1
inactive: [1] | [2] | [3] | [4] | [5] | [6] | [7] | [8] | [9]

Nc1nc(F)nc2c1ncn2[C@@H]1O[C@H](CO)[C@@H](O)[C@@H]1O
inactive: [1] | [2] | [3] | [4] | [5] | [6] | [7] | [8] | [9]

CCOc1ccc2ccccc2c1C(=O)N[C@@H]1C(=O)N2[C@@H]1SC(C)(C)[C@@H]2C(=O)O
inactive: [1] | [2] | [3] | [4] | [5] | [6] | [7] | [8] | [9]

CC(=O)N(O)CCCCCNC(=O)CCC(=O)N(O)CCCCCNC(=O)CCC(=O)N(O)CCCCCN
inactive: [1] | [2] | [3] | [4] | [5] | [6] | [7] | [8] | [9]

Cc1cn([C@H]2C=C[C@@H](CO)O2)c(=O)[nH]c1=O
inactive: [1] | [2] | [3] | [4] | [5] | [6] | [7] | [8] | [9]

CC[N+](C)(C)c1cccc(O)c1
inactive: [1] | [2] | [3] | [4] | [5] | [6] | [7] | [8] | [10] | [9]

NS(=O)(=O)Cc1noc2ccccc12
inactive: [1] | [2] | [3] | [4] | [5] | [6] | [7] | [8] | [9]

C[C@@H]1C[C@H]2[C@@H]3CCC4=CC(=O)C=C[C@]4(C)[C@@]3(F)[C@@H](O)C[C@]2(C)[C@@]1(O)C(=O)CO
inactive: [1] | [2] | [3] | [4] | [5] | [6] | [7] | [8] | [10] | [9]

O=c1n(CCCN2CCN(c3cccc(Cl)c3)CC2)nc2ccccn12
inactive: [1] | [2] | [3] | [4] | [5] | [6] | [7] | [8] | [9]

C=C(c1ccc(C(=O)O)cc1)c1cc2c(cc1C)C(C)(C)CCC2(C)C
inactive: [1] | [2] | [3] | [4] | [5] | [6] | [7] | [8] | [9]

CN(C)CCc1c[nH]c2ccc(CS(=O)(=O)N3CCCC3)cc12
inactive: [1] | [2] | [3] | [4] | [5] | [6] | [7] | [8] | [9]

C[C@H]1O[C@H](O[C@H]2[C@H](O)[C@@H](O)[C@@H](O[C@H]3[C@H](O)[C@@H](O)[C@H](O)O[C@@H]3CO)O[C@@H]2CO)[C@H](O)[C@@H](O)[C@@H]1N[C@H]1C=C(CO)[C@@H](O)[C@H](O)[C@H]1O
inactive: [1] | [2] | [3] | [4] | [5] | [6] | [7] | [8] | [9]

CC1(C)O[C@@H]2[C@@H](CO[C@@]3(COS(N)(=O)=O)OC(C)(C)O[C@@H]23)O1
inactive: [1] | [2] | [3] | [4] | [5] | [6] | [7] | [8] | [9]

CCCN(CCC)S(=O)(=O)c1ccc(C(=O)O)cc1
inactive: [1] | [2] | [3] | [4] | [5] | [6] | [7] | [8] | [9]

COC(c1ccccc1)(c1ccccc1)[C@H](Oc1nc(C)cc(C)n1)C(=O)O
inactive: [1] | [2] | [3] | [4] | [5] | [6] | [7] | [8] | [9]

CC(C)C(=O)Nc1ccc([N+](=O)[O-])c(C(F)(F)F)c1
inactive: [1] | [2] | [3] | [4] | [5] | [6] | [7] | [8] | [9]

CCCCNc1ccc(C(=O)OCCOCCOCCOCCOCCOCCOCCOCCOCCOC)cc1
inactive: [1] | [2] | [3] | [4] | [5] | [6] | [7] | [8] | [10] | [9]

Nc1nc(=S)c2[nH]cnc2[nH]1
inactive: [1] | [2] | [3] | [4] | [5] | [6] | [7] | [8] | [9]

COc1ccc(-c2cc(=S)ss2)cc1
inactive: [1] | [2] | [3] | [4] | [5] | [6] | [7] | [8] | [9]

NCCC(O)(P(=O)(O)O)P(=O)(O)O
inactive: [1] | [2] | [3] | [4] | [5] | [6] | [7] | [8] | [10] | [9]

Cc1cc(C)cc(OCC2CNC(=O)O2)c1 (stereo not given)
inactive: [1] | [2] | [3] | [4] | [5] | [6] | [7] | [8] | [9]

CC(=O)O[C@]1(C(C)=O)CC[C@H]2[C@@H]3C=C(C)C4=CC(=O)CC[C@]4(C)[C@H]3CC[C@@]21C
inactive: [1] | [2] | [3] | [4] | [5] | [6] | [7] | [8] | [9]

N[C@@H](Cc1cc(I)c(Oc2cc(I)c(O)c(I)c2)c(I)c1)C(=O)O
inactive: [1] | [2] | [3] | [4] | [5] | [6] | [7] | [8] | [9]

CCCCCOC(=O)Nc1nc(=O)n([C@@H]2O[C@H](C)[C@@H](O)[C@H]2O)cc1F
inactive: [1] | [2] | [3] | [4] | [5] | [6] | [7] | [8] | [9]

Cn1c(=O)c2c(ncn2CC(O)CO)n(C)c1=O (stereo not given)
inactive: [1] | [2] | [3] | [4] | [5] | [6] | [7] | [8] | [10] | [9]

CCCC(C)(COC(N)=O)COC(=O)NC(C)C (stereo not given)
inactive: [1] | [2] | [3] | [4] | [5] | [6] | [7] | [8] | [9]

COc1nc(N)nc2c1ncn2[C@@H]1O[C@H](CO)[C@@H](O)[C@@H]1O
inactive: [1] | [2] | [3] | [4] | [5] | [6] | [7] | [8] | [9]

CCc1nc(N)nc(N)c1-c1ccc(Cl)cc1
inactive: [1] | [2] | [4] | [5] | [6] | [9]
active: [3] 39.8 µM | [7] 39.8 µM

COc1c(C)c2c(c(O)c1C/C=C(\C)CCC(=O)O)C(=O)OC2
inactive: [1] | [2] | [3] | [4] | [5] | [6] | [7] | [8] | [9]

Cc1nccn1CC1CCc2c(c3ccccc3n2C)C1=O (stereo not given)
inactive: [1] | [2] | [5] | [6] | [10] | [9]
active: [3] 22.4 µM | [4] 22.4 µM | [7] 22.4 µM

C#Cc1cccc(Nc2ncnc3cc(OCCOC)c(OCCOC)cc23)c1
active: [9] 8.91 µM
inactive: [1] | [2] | [3] | [4] | [5] | [7] | [8] | [10]

CN(C)CCOC(C)(c1ccccc1)c1ccccn1 (stereo not given)
active: [3] 15.8 µM | [4] 14.1 µM | [7] 14.1 µM
inactive: [1] | [2] | [5] | [9]

CCCN1C[C@H](CSC)C[C@@H]2c3cccc4[nH]cc(c34)C[C@H]21
active: [3] 11.2 µM | [4] 7.94 µM | [7] 7.94 µM
inactive: [1] | [2] | [5] | [6] | [9]

NNc1nncc2ccccc12
inactive: [1] | [2] | [3] | [4] | [5] | [7] | [8] | [10] | [9]

C=C[C@H]1CN2CC[C@H]1C[C@@H]2[C@@H](O)c1ccnc2ccc(OC)cc12
inactive: [1] | [2] | [4] | [5] | [6] | [10] | [9]
active: [3] 20 µM | [7] 35.5 µM

CCn1cc(C(=O)O)c(=O)c2cc(F)c(N3CCNCC3)cc21
inactive: [1] | [2] | [3] | [4] | [5] | [6] | [7] | [10] | [9]

CC(=O)Oc1ccccc1C(=O)Nc1ncc([N+](=O)[O-])s1
inactive: [1] | [2] | [3] | [4] | [5] | [7] | [9]

CC[C@H](C)C(=O)O[C@H]1C[C@@H](C)C=C2C=C[C@H](C)[C@H](CC[C@@H]3C[C@@H](O)CC(=O)O3)[C@H]21
inactive: [1] | [2] | [3] | [4] | [5] | [7] | [8] | [9]

NC1[C@H]2CN(c3nc4c(cc3F)c(=O)c(C(=O)O)cn4-c3ccc(F)cc3F)C[C@@H]12 (stereo not given in full)
inactive: [1] | [2] | [3] | [4] | [5] | [6] | [7] | [10] | [9]

CCC1=C[C@@H]2CN(C1)Cc1c([nH]c3ccccc13)[C@@](C(=O)OC)(c1cc3c(cc1OC)N(C)[C@H]1[C@@](O)(C(=O)OC)[C@H](OC(C)=O)[C@]4(CC)C=CCN5CC[C@]31[C@@H]54)C2
inactive: [1] | [2] | [5] | [7] inactive [Channel type: confirmation] | [8]
active: [3] 7.94 µM | [4] 2.51 µM | [9] 0.282 µM

— PubChem BioAssay (NCATS)
